Here are results for 20 compounds from PubChem BioAssay (EPA / NIEHS).

Inconclusive results are not listed. The source made the active and inactive calls. The calls were made as follows: active = hit-call score of the fitted dose curve at least 0.9, where 1 is the maximum; inconclusive = response in the unintended direction; inactive = score below 0.9.

Assay [1] deals with human Constitutive Androstane Receptor (CAR), NR1I3 (gene 9970) (UniProt Q14994). Briefly: NVS_NR_hCAR_Antagonist: NovaScreen (NVS) Nuclear Receptor Binding Assay for human Constitutive Androstane Receptor Antagonism (CAR) (AID 2283344). The method in brief: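 Cell-free TR-FRET binding read 1 h after dosing, antagonist mode; loss of signal versus DMSO baseline. Primary screen in duplicate at a single 25 uM; actives retested in concentration series.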

For assay [2], the target named is Estrogen receptor (Homo sapiens) (UniProt P03372). Briefly: OT_ER_ERaERa_1440: Odyssey Thera (OT) 24-hour HEK293T Protein-Complementation Assay for Estrogen Receptor-alpha/-alpha Homodimer (AID 2283349).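 Also: hits raise fluorescence above DMSO for agonists and antagonists alike.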 A digest of the protocol:
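Readout is the rise in mean fluorescence from reporter fragment complementation when ERα LBD (aa 310-547) units dimerize in HEK293T cells. Measured 24 h after dosing and analysed as increase over DMSO control.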

The target of assay [3] is T1, Estrogen receptor (Homo sapiens) + Estrogen receptor beta (Homo sapiens) (UniProt P03372+Q92731). Briefly: OT_ER_ERaERb_0480: Odyssey Thera (OT) 8-hour HEK293T Protein-Complementation Assay for Estrogen Receptor-alpha/-beta Heterodimer (AID 2283352). A digest of the protocol:
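HEK293T protein-fragment complementation assay of ER-alpha/ER-beta LBD heterodimerisation, read 8 h after dosing. Mean nuclear/cytoplasmic fluorescence intensity measured by laser scanning cytometry; gain of signal fitted relative to DMSO.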

The target in assay [4] is T1, Estrogen receptor (Homo sapiens) + Estrogen receptor beta (Homo sapiens). Briefly: OT_ER_ERaERb_1440: Odyssey Thera (OT) 24-hour HEK293T Protein-Complementation Assay for Estrogen Receptor-alpha/-beta Homodimer (AID 2283356).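 Also: heteromer of ER alpha and ER beta binding domains; hits raise reporter fluorescence and both agonists and antagonists give an increase.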 The method in brief:
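HEK293T stably expressing a PCA of ER alpha LBD (aa 310-547) and ER beta LBD (aa 263-489). After 24 h compound exposure, mean fluorescence intensity in nucleus (agonists) or nucleus and cytoplasm (antagonists) measured by laser scanning cytometry versus vehicle.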

The target of assay [5] is Retinoic acid receptor alpha (Homo sapiens) (UniProt P10276). Briefly: NVS_NR_hRAR_Antagonist: NovaScreen (NVS) Nuclear Receptor Binding Assay for human Retinoic Acid Alpha Receptor Antagonism (RAR) (AID 2283358). A digest of the protocol:
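Cell-free TR-FRET binding assay on extracted receptor protein, run in antagonist mode; signal read 2 hours after chemical dosing. Loss of signal was fitted relative to DMSO baseline. Screened at 25 uM in duplicate, actives followed up in concentration series.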

For assay [6], the target named is Estrogen receptor (Homo sapiens) (UniProt P03372). Briefly: NVS_NR_hER: NovaScreen (NVS) Nuclear Receptor Binding Assay for human Estrogen Receptor (ER) (AID 2283348). A digest of the protocol:
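Cell-free radioligand binding with protein extracted from MCF7 cells; scintillation counting 18 hours after dosing. Loss of signal versus DMSO baseline read as displacement; primary single-concentration screen at 25 uM in duplicate, actives retested in concentration series.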

The target is the same in assay [7]. Briefly: OT_ER_ERaERa_0480: Odyssey Thera (OT) 8-hour HEK293T Protein-Complementation Assay for Estrogen Receptor-alpha/-alpha Homodimer (AID 2283351).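 Also: rise in fluorescence from reassembled reporter fragments on ERα LBD homodimer in nucleus or whole cell.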 A digest of the protocol:
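Binding reporter in which dimerisation of ERα LBD (aa 310-547) fusions reconstitutes a fluorescent reporter in HEK293T cells. Compounds incubated 8 h; mean fluorescence intensity increase versus DMSO scored.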

Assay [8] deals with Estrogen receptor beta (Homo sapiens) (UniProt Q92731). Briefly: OT_ER_ERbERb_0480: Odyssey Thera (OT) 8-hour HEK293T Protein-Complementation Assay for Estrogen Receptor-beta/-beta Homodimer (AID 2283357).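 Also: active means signal gain over DMSO baseline.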 A digest of the protocol:
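Readout: increase in mean fluorescence intensity (nucleus for agonists; nucleus plus cytoplasm for antagonists) relative to DMSO, from a reporter-fragment complementation of human ER-beta LBD homodimer in HEK293T cells dosed 8 hours.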

Assay [9] deals with guinea pig Histamine Receptor (H2), gene 100729734. Briefly: NVS_GPCR_gH2: NovaScreen (NVS) G Protein-Coupled Receptor Assay for guinea pig Histamine Receptor (H2) (AID 2283342). The method in brief:
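Radioligand displacement on guinea pig striatal membranes, 1 h after dosing, filter-based scintillation counting; loss of signal versus DMSO. Single-point screen at 25 uM in duplicate, then concentration-response up to 50 uM.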

In assay [10] the target is chimpanzee Androgen Receptor (AR), AR (gene 747460) (UniProt O97775). Briefly: NVS_NR_cAR: NovaScreen (NVS) Nuclear Receptor Binding Assay for chimpanzee Androgen Receptor (AR) (AID 2283346). A digest of the protocol: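 Cell-free radioligand displacement using receptor protein extracted from Sf9/Sf21 cells; bound radioligand measured by scintillation counting 72 hours after chemical dosing. Loss of signal versus DMSO baseline indicates binding; primary screen single-concentration in duplicate at 25 uM, actives followed in concentration series.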

Assay [11] addresses human Thyroid Receptor Alpha (TRa), THRA (gene 7067) (UniProt P10827). Briefly: NVS_NR_hTRa_Antagonist: NovaScreen (NVS) Nuclear Receptor Binding Assay for human Thyroid Receptor Alpha Antagonism (TRa) (AID 2283362).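 Also: activity is loss of signal relative to DMSO baseline.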 The method in brief:
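Cell-free AlphaLISA chemiluminescent binding read 1 h after dosing, antagonist mode; signal loss versus DMSO baseline. Primary screen in duplicate at 25 uM, then concentration series for actives.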

For assay [12], the target named is Glucocorticoid receptor (Homo sapiens) (UniProt P04150). Briefly: NVS_NR_hGR: NovaScreen (NVS) Nuclear Receptor Binding Assay for human Glucocorticoid Receptor (GR) (AID 2283363).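 As to AC50: activity is loss of specific radioligand binding signal relative to DMSO.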 A digest of the protocol:
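Cell-free radioligand binding with extracted receptor protein, read by filter-based scintillation counting 16 hours after dosing. Loss of specific signal versus DMSO baseline was scored. Primary screen ran in duplicate at 25 uM; actives were followed up in concentration series.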

The target in assay [13] is Nuclear receptor subfamily 1 group I member 2 (Homo sapiens) (UniProt O75469). Briefly: NVS_NR_hPXR: NovaScreen (NVS) Nuclear Receptor Binding Assay for human Pregnane X Receptor (PXR) (AID 2283365).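 Also: a drop in FRET signal versus DMSO baseline means the compound binds.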 A digest of the protocol:
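Cell-free TR-FRET binding assay with extracted human PXR protein, read 2 h after dosing. Primary screen run in duplicate at 25 uM, actives followed in concentration series; loss of signal fitted against DMSO baseline.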

The target of assay [14] is Bile acid receptor (Homo sapiens) (UniProt Q96RI1). Briefly: NVS_NR_hFXR_Antagonist: NovaScreen (NVS) Nuclear Receptor Binding Assay for human Farnesoid X Receptor Antagonism (FXR) (AID 2283350). A digest of the protocol: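 Cell-free TR-FRET ligand-binding read-out on human FXR (NR1H4) in antagonist mode, measured 1 h after dosing. Primary screen in duplicate at 25 uM, actives retested in concentration series; signal loss scored versus DMSO.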

Assay [15] concerns the target Androgen Receptor/SRC-1 Co-activator, AR (gene 367) (UniProt P10275). Briefly: OT_AR_ARSRC1_0960: Odyssey Thera (OT) 16-hour HEK293T Protein-Complementation Assay for Androgen Receptor/SRC-1 Co-activator (AID 2283353).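 Also: actives raise the signal above DMSO so potency reflects increased AR and SRC-1 complex.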 The method in brief:
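Interaction of AR with SRC-1 was followed by YFP fragment complementation in HEK293T cells after 16 h of dosing. Gain of nuclear-over-cytoplasmic 488 nm fluorescence against DMSO controls defined activity.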

The target in assay [16] is rat Mineralocorticoid Receptor (MR), Nr3c2 (gene 25672) (UniProt P22199). Briefly: NVS_NR_rMR: NovaScreen (NVS) Nuclear Receptor Binding Assay for rat Mineralocorticoid Receptor (MR) (AID 2283355). The method in brief: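 Cell-free radioligand binding to MR in adrenalectomized rat brain supernatant, scintillation counted 24 h after dosing. Loss of signal versus DMSO baseline marks displacement. Primary screen in duplicate at 25 uM; actives retested as concentration series.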

The target in assay [17] is Retinoic acid receptor alpha (Homo sapiens) (UniProt P10276). Briefly: NVS_NR_hRARa_Agonist: NovaScreen (NVS) Nuclear Receptor Binding Assay for human Retinoic Acid Alpha Receptor Agonism (RAR) (AID 2283361). The method in brief:
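Cell-free TR-FRET binding read-out with extracted human RARα protein, read 2 h after compound addition. Gain of signal scored against DMSO baseline. Primary screen at a single 25 uM in duplicate; actives then retested in concentration series.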

Estrogen receptor beta (Homo sapiens), sequence (Q92731 whole entry, looked up, the tested form may be a part): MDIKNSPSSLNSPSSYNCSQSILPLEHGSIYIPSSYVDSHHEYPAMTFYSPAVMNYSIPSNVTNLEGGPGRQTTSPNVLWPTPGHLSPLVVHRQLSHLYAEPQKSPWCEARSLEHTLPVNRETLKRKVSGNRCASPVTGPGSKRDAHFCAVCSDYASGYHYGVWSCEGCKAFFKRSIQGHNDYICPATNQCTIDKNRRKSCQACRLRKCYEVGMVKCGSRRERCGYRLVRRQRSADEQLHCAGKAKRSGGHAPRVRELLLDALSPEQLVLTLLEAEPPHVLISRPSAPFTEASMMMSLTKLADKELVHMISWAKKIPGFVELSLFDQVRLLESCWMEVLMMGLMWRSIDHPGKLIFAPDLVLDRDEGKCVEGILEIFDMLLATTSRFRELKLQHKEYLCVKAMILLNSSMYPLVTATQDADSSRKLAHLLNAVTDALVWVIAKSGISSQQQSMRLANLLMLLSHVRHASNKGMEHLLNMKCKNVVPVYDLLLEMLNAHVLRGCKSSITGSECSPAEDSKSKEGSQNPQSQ
T1 sequence (P03372 whole entry, looked up, the tested form may be a part): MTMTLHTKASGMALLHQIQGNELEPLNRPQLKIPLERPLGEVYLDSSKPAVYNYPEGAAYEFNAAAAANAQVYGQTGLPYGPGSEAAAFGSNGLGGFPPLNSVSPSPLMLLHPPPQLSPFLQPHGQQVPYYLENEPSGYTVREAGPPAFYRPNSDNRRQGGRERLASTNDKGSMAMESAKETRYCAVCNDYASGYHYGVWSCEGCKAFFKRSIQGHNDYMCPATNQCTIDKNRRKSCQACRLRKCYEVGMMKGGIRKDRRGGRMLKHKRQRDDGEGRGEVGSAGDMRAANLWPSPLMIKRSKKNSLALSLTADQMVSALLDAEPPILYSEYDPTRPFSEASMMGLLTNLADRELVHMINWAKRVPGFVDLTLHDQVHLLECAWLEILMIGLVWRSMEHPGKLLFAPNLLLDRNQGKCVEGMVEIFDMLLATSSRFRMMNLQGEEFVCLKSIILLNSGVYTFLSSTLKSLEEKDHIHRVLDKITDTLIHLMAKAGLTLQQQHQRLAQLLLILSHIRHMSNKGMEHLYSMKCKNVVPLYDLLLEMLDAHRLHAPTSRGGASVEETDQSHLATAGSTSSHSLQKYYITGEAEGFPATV
T1 sequence (Q92731 whole entry, looked up, the tested form may be a part): as the sequence (Q92731 whole entry, looked up, the tested form may be a part) above
Estrogen receptor (Homo sapiens), sequence (P03372 whole entry, looked up, the tested form may be a part): as the sequence (P03372 whole entry, looked up, the tested form may be a part) above
Retinoic acid receptor alpha (Homo sapiens), sequence (P10276 whole entry, looked up): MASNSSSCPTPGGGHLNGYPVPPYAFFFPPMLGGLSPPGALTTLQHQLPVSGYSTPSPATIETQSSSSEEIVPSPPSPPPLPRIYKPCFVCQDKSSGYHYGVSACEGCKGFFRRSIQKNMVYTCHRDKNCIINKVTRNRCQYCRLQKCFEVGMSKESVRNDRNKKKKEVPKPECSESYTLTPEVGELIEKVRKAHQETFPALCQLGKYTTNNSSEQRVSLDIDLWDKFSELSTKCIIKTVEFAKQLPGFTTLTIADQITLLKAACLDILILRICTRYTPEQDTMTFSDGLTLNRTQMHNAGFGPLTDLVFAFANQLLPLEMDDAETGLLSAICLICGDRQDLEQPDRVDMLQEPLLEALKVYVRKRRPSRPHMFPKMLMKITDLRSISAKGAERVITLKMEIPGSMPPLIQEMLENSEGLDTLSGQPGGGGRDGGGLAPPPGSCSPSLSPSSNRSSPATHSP
human Thyroid Receptor Alpha (TRa), THRA (gene 7067), sequence (P10827 whole entry, looked up): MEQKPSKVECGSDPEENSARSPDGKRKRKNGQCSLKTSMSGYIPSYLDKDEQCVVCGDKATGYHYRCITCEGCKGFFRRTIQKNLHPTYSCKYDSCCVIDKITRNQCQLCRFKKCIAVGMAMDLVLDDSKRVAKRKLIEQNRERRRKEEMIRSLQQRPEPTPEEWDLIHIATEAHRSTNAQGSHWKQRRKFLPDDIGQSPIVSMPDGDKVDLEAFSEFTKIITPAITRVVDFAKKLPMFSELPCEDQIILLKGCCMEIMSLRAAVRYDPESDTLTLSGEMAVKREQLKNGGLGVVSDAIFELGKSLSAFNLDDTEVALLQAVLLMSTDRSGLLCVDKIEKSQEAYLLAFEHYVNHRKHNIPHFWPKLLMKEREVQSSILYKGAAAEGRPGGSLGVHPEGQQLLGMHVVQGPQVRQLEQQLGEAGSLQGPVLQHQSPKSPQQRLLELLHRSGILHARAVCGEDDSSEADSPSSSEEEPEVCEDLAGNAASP
Androgen Receptor/SRC-1 Co-activator, AR (gene 367), sequence (P10275 whole entry, looked up, the tested form may be a part): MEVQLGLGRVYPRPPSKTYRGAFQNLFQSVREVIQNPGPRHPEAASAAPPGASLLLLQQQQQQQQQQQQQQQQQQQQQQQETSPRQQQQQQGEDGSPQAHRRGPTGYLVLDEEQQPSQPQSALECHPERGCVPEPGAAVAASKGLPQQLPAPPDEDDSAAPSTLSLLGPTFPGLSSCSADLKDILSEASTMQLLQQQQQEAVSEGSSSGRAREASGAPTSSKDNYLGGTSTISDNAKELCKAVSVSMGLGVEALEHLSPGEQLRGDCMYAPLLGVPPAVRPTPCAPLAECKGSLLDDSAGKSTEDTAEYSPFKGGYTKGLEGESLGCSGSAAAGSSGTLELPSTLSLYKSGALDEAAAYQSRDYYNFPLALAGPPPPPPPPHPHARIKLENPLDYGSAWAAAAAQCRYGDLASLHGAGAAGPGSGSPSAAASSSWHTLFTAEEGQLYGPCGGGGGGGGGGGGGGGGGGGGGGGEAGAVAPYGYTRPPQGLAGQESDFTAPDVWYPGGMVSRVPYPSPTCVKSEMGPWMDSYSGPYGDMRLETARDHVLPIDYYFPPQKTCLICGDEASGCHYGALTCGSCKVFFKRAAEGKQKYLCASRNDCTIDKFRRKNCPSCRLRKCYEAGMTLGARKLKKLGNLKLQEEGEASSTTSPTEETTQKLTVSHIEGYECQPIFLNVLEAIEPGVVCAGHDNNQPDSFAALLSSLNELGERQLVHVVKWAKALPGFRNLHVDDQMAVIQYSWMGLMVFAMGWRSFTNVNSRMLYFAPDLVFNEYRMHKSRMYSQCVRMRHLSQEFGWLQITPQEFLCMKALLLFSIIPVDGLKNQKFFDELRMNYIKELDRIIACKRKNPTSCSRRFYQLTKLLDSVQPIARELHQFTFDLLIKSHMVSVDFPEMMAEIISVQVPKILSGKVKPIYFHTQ
Glucocorticoid receptor (Homo sapiens), sequence (P04150 whole entry, looked up): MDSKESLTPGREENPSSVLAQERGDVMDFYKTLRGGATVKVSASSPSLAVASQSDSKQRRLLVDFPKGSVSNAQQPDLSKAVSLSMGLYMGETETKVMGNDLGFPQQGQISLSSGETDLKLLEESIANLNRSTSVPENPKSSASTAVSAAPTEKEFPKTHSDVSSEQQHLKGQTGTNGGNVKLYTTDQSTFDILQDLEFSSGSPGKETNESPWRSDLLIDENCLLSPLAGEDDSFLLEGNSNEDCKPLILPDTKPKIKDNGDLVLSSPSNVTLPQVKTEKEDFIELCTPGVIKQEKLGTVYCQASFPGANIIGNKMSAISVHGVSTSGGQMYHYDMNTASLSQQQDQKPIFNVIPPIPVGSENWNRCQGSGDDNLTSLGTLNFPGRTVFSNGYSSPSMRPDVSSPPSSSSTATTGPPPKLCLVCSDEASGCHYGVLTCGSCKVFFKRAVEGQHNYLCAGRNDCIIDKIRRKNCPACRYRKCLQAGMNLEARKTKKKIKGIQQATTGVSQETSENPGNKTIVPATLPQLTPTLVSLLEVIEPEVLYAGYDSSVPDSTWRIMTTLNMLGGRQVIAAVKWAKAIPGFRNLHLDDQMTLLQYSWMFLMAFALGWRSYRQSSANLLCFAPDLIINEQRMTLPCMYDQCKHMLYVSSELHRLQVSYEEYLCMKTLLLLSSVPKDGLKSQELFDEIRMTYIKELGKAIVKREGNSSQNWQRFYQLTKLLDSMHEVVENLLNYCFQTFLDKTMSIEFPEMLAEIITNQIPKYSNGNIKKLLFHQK
human Constitutive Androstane Receptor (CAR), NR1I3 (gene 9970), sequence (Q14994 whole entry, looked up): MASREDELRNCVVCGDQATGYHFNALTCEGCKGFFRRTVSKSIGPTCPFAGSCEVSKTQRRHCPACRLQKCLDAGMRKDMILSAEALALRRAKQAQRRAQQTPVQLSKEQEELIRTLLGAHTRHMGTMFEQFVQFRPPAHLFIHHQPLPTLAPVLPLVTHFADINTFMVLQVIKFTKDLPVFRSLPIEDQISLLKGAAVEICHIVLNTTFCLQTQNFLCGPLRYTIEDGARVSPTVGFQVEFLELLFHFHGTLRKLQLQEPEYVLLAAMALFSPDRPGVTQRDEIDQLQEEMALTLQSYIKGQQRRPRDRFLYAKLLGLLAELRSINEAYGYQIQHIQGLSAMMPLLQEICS
Nuclear receptor subfamily 1 group I member 2 (Homo sapiens), sequence (O75469 whole entry, looked up): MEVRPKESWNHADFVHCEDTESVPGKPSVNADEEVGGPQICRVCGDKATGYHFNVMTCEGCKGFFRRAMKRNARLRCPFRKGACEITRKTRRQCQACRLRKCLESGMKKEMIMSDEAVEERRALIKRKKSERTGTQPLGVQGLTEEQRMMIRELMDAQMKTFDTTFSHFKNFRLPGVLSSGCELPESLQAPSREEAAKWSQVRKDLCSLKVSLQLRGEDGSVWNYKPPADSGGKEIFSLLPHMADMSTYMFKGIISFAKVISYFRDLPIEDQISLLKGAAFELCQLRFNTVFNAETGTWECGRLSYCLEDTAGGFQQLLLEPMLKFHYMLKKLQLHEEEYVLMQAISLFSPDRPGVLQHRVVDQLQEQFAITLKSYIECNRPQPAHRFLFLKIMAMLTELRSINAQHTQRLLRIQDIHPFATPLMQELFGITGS

As for `O=C1C2CC=CCC2C(=O)N1SC(Cl)(Cl)Cl` (centres undefined), the outcome in assay [1], in assay [2], in assay [3], in [4] and in assay [5] was inactive.
As usually defined, the AC50 is the concentration at which the activity in the assay is half-maximal. For `Cc1c(COC(=O)[C@@H]2[C@H](/C=C(\Cl)C(F)(F)F)C2(C)C)cccc1-c1ccccc1`, the compound was classed as inactive in [6], in assay [2], in assay [7], in assay [3], in [8] and in assay [5]. Moreover, the AC50 in [4] is 72.3 µM (active).
Take `CC(C)(C)C(=O)C(Oc1ccc(Cl)cc1)n1cncn1` (centres undefined): the outcome in assay [9], in assay [1], in assay [6], in [2], in [7] and in assay [3] was inactive. For the same compound, the call in [8], in [11] and in assay [12] was inactive. Moreover, the results for the AC50 in [10], in [4] and in assay [13] were 19.6 µM (active), 58.6 µM (active) and 2.31 µM (active), respectively.
As for `CCCCC(C#N)(Cn1cncn1)c1ccc(Cl)cc1` (centres undefined), in assay [9], the AC50 was 29.7 µM (active). Also, the compound was called inactive in [1], in [6], in assay [2], in assay [7], in [5] and in [11]. Moreover, the compound was called inactive in assay [12].
Regarding `CC(C)NC(=O)N1CC(=O)N(c2cc(Cl)cc(Cl)c2)C1=O`, the compound was called inactive in assay [1], in [2] and in [7].
Consider `OC(c1ccc(Cl)cc1)(c1ccc(Cl)cc1)C(Cl)(Cl)Cl`, for which the compound was called inactive in [6], in assay [2], in assay [14], in assay [5] and in [11]. The AC50 in [3] is 11.8 µM (active); in assay [4], 11.9 µM (active); in [8], 12 µM (active); in [12], 6.9 µM (active).
Regarding `Nc1c(Cl)c(F)nc(OCC(=O)O)c1Cl`, the call in [2], in assay [3], in assay [15], in [4] and in assay [8] was inactive.
Turning to `CC(C)N1C(=O)c2ccccc2NS1(=O)=O`, the result in assay [2], in assay [7] and in assay [16] was inactive. The AC50 in assay [17] was 6.37 µM (active).
Regarding `CNC(=O)N(C)c1nnc(C(C)(C)C)s1`, the outcome in assay [2], in assay [7], in assay [3] and in [4] was inactive.
`COc1cc(OC)nc(NC(=O)NS(=O)(=O)c2ncccc2OCC(F)(F)F)n1`: the call in [2], in assay [7], in assay [3], in assay [4] and in assay [8] was inactive.
As to `Clc1cccc(C(Cl)(Cl)Cl)n1`, the call in [2], in assay [3], in [15] and in [4] was inactive.
On to `CCOP(=S)(OCC)Oc1nc(Cl)n(C(C)C)n1`, for which, in assay [2], the compound was called inactive.
On to `Nc1c(Cl)c(Cl)nc(C(=O)O)c1Cl`, for which the compound was classed as inactive in assay [2], in assay [3], in assay [4] and in assay [8].
Turning to `Cc1cnc(C2=NC(C)(C(C)C)C(=O)N2)c(C(=O)O)c1` (centres undefined), the call in assay [2], in assay [7], in [3], in assay [15], in [4] and in [8] was inactive. In addition, the result in assay [11] was inactive.
Consider `Cc1ccc(N=CN(C)C=Nc2ccc(C)cc2C)c(C)c1`, for which the result in assay [2], in assay [4], in assay [8] and in assay [5] was inactive.
Regarding `COP(=O)(OC)O/C(C)=C/C(=O)N(C)C`, the result in [2], in [3], in assay [4] and in assay [8] was inactive.
Turning to `N#Cc1c[nH]cc1-c1cccc2c1OC(F)(F)O2`, the AC50 is 31 µM (active) in [2] and 1.57 µM (active) in assay [12].
With `N#CN=C1SCCN1Cc1ccc(Cl)nc1`, the compound was classed as inactive in assay [2] and in assay [7].
In the case of `CC(C)Nc1nc(Cl)nc(NC(C)C)n1`, the compound was called inactive in assay [2], in assay [3] and in assay [4].
Regarding `CCOc1nc(C(Cl)(Cl)Cl)ns1`, the call in assay [2], in assay [7], in assay [3], in assay [16], in [4] and in assay [8] was inactive.
